In article PMC5540273 (PLoS ONE, 2017):

test system: TNNI3K; details: concentration: 1 μM, replicates: in singlicate; n = 1
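Also: KINOMEscan kinase panel screen.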

SMILES	%Inh [%]
CCn1c(-c2nonc2N)nc2c(-c3ccccc3)ncc(OCCCN)c21.O=C(O)C(F)(F)F.O=C(O)C(F)(F)F [GSK260205]	16
Cc1ccc(-c2ccc3occ(-c4ccc(S(C)=O)cc4)c3c2)nn1 (stereo not shown)	0
Cn1cc(-c2ccc3c(c2)CCN3C(=O)Cc2cc(F)cc(F)c2F)c2c(N)ncnc21 [GSK2634140]	0
COc1ccc(C)c(Nc2ccnc(Nc3ccc(-c4cnc[nH]4)cc3)n2)c1.Cl [GW784041]	100
c1ccc(Oc2ccc(Nc3ccnc4cc(-c5ccc(CN6CCCCC6)o5)ccc34)cc2)nc1 [GW567143]	1
CN(c1ccc(F)c(NC(=O)c2cccc(OC(C)(C)C#N)c2Cl)c1)c1ccc2nc(NC(=O)C3CC3)sc2n1	36
COc1cc(Nc2nccc(N3CCC(NS(=O)(=O)c4ccc(NC(C)=O)cc4)CC3)n2)cc(OC)c1OC [GSK1379825]	40
Cc1ccc(C)c(NC(=O)Nc2ccc(C)c(-c3ccc(C(=O)Nc4ccncc4)cc3)c2)c1 [GSK1398473]	59
CCNc1nccc(-c2c(-c3ccc(F)cc3)ncn2C2CCN(C)CC2)n1	0
Cc1ccc(NC(=O)c2cccc(N3CCCCC3)c2)cc1-c1ccc(C(=O)NCC2CC2)cc1 [GSK1917008]	28
Cl.Cl.NCC(NC(=O)c1cc(-c2cccnc2)c(-c2ccnc3[nH]ccc23)s1)c1ccccc1 (stereo not shown) [GSK1323434]	26
COc1cccc(-c2nc(-c3ccccc3)[nH]c2-c2ccncc2)c1 [SB-610250]	0
Cn1cc(-c2cnc(N)c3c(-c4ccc5c(c4)CCN5C(=O)Cc4ccccc4)csc23)cn1 [GSK2593074]	0
CN(C)CCNS(=O)(=O)c1ccc(-c2ccnc3[nH]ccc23)cc1 [GSK977620]	3
O=C(Nc1n[nH]c2nc(-c3cccc(O)c3)ccc12)C1CC1 [SB-711805]	0
Nc1cccc(-c2ccc3c(N)n[nH]c3c2)c1 [GSK2193613]	0
Cl.O=C(Nc1ccc(Oc2ccc3[nH]c(NC(=O)c4ccco4)nc3c2)cc1)Nc1cc(C(F)(F)F)ccc1F [GW683134]	87
COc1cccc2c(-c3ccncc3)c(-c3ccc(F)cc3)nn12 [GW468513]	6
COc1cc(Nc2ccnc3cc(-c4ccncc4)ccc23)cc(OC)c1OC.Cl [GW494610]	14

SMILES	%Inh [%]
O=C(O)C(F)(F)F.O=c1[nH]ccc2nc(N[C@@H]3CCNC3)nc(Nc3ccc4c(c3)S(=O)(=O)CC4)c12 [GSK2181306]	11
Cl.N#CCc1ccc(Nc2nccc(Nc3ccc(Oc4ccccc4)cc3)n2)cc1 [GW639905]	0
Cc1ccc(O)cc1Nc1ccnc2cc(-c3ccc(CN4CCCCC4)o3)ccc12 [GW557777]	20
Cl.Cl.NC(CNC(=O)c1cc(Br)c(-c2ccnc3[nH]ccc23)s1)c1ccccc1 (stereo not shown) [GSK1322949]	0
CN(c1ccc2c(c1)nc(NCc1ccccc1)n2C)c1ccnc(Nc2ccc(CS(C)(=O)=O)cc2)n1.Cl [GW811603]	0
Cc1ccc(O)cc1Nc1ccnc2ccc(C(C)(C)C)cc12 [GW856805]	6
COC(=O)Nc1nc2ccc(Oc3ccc(NC(=O)Nc4cc(C(F)(F)F)ccc4F)cc3)cc2[nH]1.Cl [GW654607]	92.4
Cn1cc(-c2ccc3c(c2)CCN3C(=O)Cc2cc(F)cc(C(F)(F)F)c2)c2c(N)ncnc21 [GSK2635225]	47
COc1cccc(CC(=O)N2CCc3cc(-c4cn(C)c5ncnc(N)c45)ccc32)c1 [GSK2608899]	0
N#Cc1cnc2cc(-c3cnc(CNCCN4CCOCC4)s3)ccc2c1Nc1ccc(Oc2ccccc2)cc1 [GW664114]	2
O=C(Nc1n[nH]c2cc(-c3cccs3)ccc12)C1CC1 [SB-731284]	0
CN(C)CCOc1ccc(-c2cc(-c3ccc(Cl)c(O)c3)c(-c3ccncc3)[nH]2)cc1.Cl.Cl [SB-684387]	60
Cc1cccc(Nc2nc(NCCN)ncc2C(N)=O)c1 [GSK1292139]	0
COC(=O)Nc1nc2cc(Oc3ccc(NC(=O)Nc4cccc(SC)c4)cc3)ccc2[nH]1.Cl [GW697999]	81
Nc1ncnc2scc(-c3ccc(NC(=O)Cc4cc(F)ccc4F)cc3)c12.O=C(O)C(F)(F)F [SB-731254-M]	0
CC(C)c1nc(-c2ccc(F)c(NS(=O)(=O)c3c(F)cccc3F)c2)c(-c2ccnc(Nc3ccc(N4CCOCC4)nc3)n2)s1 [GSK1804250]	18
NCCC(NC(=O)c1cc(Br)c(-c2ccnc3[nH]ccc23)s1)c1ccccc1.O=C(O)C(F)(F)F.O=C(O)C(F)(F)F (stereo not shown) [GSK1307810]	2
COc1ccc(NC(=O)c2ccoc2)cc1-c1ccc(C(=O)NCC2CC2)cc1 [GW810437]	1
